# Results reported in the supplement of paper PMC6897291.
# Tested on: RIVA
# Experiment: growth inhibition by drug plus 177Lu-lilotomab satetraxetan (1 - RLU/untreated control) (fraction); higher = stronger inhibition
# Settings: 177Lu-lilotomab satetraxetan 0.5 ug/ml
# Protocol: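 RIVA (RI-1) ABC-DLBCL cells were pretreated or not for 18 h with 0.5 ug/ml 177Lu-lilotomab satetraxetan (600 MBq/mg), washed and seeded (3000 cells/well) on 384-well plates pre-printed with the Selleck Cambridge Cancer Compound library. Viability was read by RealTime-Glo luminescence on days 3-6 after seeding. Effect = 1 - RLU/mean RLU of the 48 untreated no-drug control wells per plate; Bliss score = (M-E)/(1-Fa).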
smiles,measurement,setting,value
CC[C@@H](C(=O)[C@@H](C)[C@@H](O)[C@H](C)[C@@H]1O[C@@H]([C@@H](CC)C(=O)O)CC[C@@H]1C)[C@H]1O[C@]2(C=C[C@@H](O)[C@]3(CC[C@@](C)([C@H]4CC[C@](O)(CC)[C@H](C)O4)O3)O2)[C@H](C)C[C@@H]1C [Salinomycin (Procoxacin)],growth inhibition by drug plus 177Lu-lilotomab satetraxetan,"10 nM, time (day): 3",0.491
same,growth inhibition by drug plus 177Lu-lilotomab satetraxetan,"10 nM, time (day): 4",0.572
same,growth inhibition by drug plus 177Lu-lilotomab satetraxetan,"10 nM, time (day): 5",0.591
same,growth inhibition by drug plus 177Lu-lilotomab satetraxetan,"10 nM, time (day): 6",0.6
same,growth inhibition by drug plus 177Lu-lilotomab satetraxetan,"100 nM, time (day): 3",0.481
same,growth inhibition by drug plus 177Lu-lilotomab satetraxetan,"100 nM, time (day): 4",0.518
same,growth inhibition by drug plus 177Lu-lilotomab satetraxetan,"100 nM, time (day): 5",0.517
same,growth inhibition by drug plus 177Lu-lilotomab satetraxetan,"100 nM, time (day): 6",0.502
CC1=C2C[C@H]3[C@@H](CC=C4C[C@@H](O)CC[C@@]43C)[C@@H]2CC[C@]12O[C@@H]1C[C@H](C)CN[C@H]1[C@H]2C [Cyclopamine],growth inhibition by drug plus 177Lu-lilotomab satetraxetan,"10 nM, time (day): 3",0.301
same,growth inhibition by drug plus 177Lu-lilotomab satetraxetan,"10 nM, time (day): 4",0.397
same,growth inhibition by drug plus 177Lu-lilotomab satetraxetan,"10 nM, time (day): 5",0.41
same,growth inhibition by drug plus 177Lu-lilotomab satetraxetan,"10 nM, time (day): 6",0.418
same,growth inhibition by drug plus 177Lu-lilotomab satetraxetan,"100 nM, time (day): 3",0.454
same,growth inhibition by drug plus 177Lu-lilotomab satetraxetan,"100 nM, time (day): 4",0.57
same,growth inhibition by drug plus 177Lu-lilotomab satetraxetan,"100 nM, time (day): 5",0.559
same,growth inhibition by drug plus 177Lu-lilotomab satetraxetan,"100 nM, time (day): 6",0.53
C[C@]12CCC(=O)C(O)=C1CC[C@@H]1[C@@H]2CC[C@]2(C)C(=O)CC[C@@H]12 [Formestane],growth inhibition by drug plus 177Lu-lilotomab satetraxetan,"10 nM, time (day): 3",0.476
same,growth inhibition by drug plus 177Lu-lilotomab satetraxetan,"10 nM, time (day): 4",0.532
same,growth inhibition by drug plus 177Lu-lilotomab satetraxetan,"10 nM, time (day): 5",0.553
same,growth inhibition by drug plus 177Lu-lilotomab satetraxetan,"10 nM, time (day): 6",0.549
same,growth inhibition by drug plus 177Lu-lilotomab satetraxetan,"100 nM, time (day): 3",0.447
same,growth inhibition by drug plus 177Lu-lilotomab satetraxetan,"100 nM, time (day): 4",0.508
same,growth inhibition by drug plus 177Lu-lilotomab satetraxetan,"100 nM, time (day): 5",0.53
same,growth inhibition by drug plus 177Lu-lilotomab satetraxetan,"100 nM, time (day): 6",0.533
CC(C)[C@]12O[C@H]1[C@@H]1O[C@]13[C@]1(O[C@H]1C[C@H]1C4=C(CC[C@@]13C)C(=O)OC4)[C@@H]2O [Triptolide],growth inhibition by drug plus 177Lu-lilotomab satetraxetan,"10 nM, time (day): 3",0.648
same,growth inhibition by drug plus 177Lu-lilotomab satetraxetan,"10 nM, time (day): 4",0.885
same,growth inhibition by drug plus 177Lu-lilotomab satetraxetan,"10 nM, time (day): 5",0.928
same,growth inhibition by drug plus 177Lu-lilotomab satetraxetan,"10 nM, time (day): 6",0.948
same,growth inhibition by drug plus 177Lu-lilotomab satetraxetan,"100 nM, time (day): 3",0.941
same,growth inhibition by drug plus 177Lu-lilotomab satetraxetan,"100 nM, time (day): 4",0.967
same,growth inhibition by drug plus 177Lu-lilotomab satetraxetan,"100 nM, time (day): 5",0.979
same,growth inhibition by drug plus 177Lu-lilotomab satetraxetan,"100 nM, time (day): 6",0.984
CC(O)(CS(=O)(=O)c1ccc(F)cc1)C(=O)Nc1ccc(C#N)c(C(F)(F)F)c1 (stereo not given) [Bicalutamide (Casodex)],growth inhibition by drug plus 177Lu-lilotomab satetraxetan,"10 nM, time (day): 3",0.401
same,growth inhibition by drug plus 177Lu-lilotomab satetraxetan,"10 nM, time (day): 4",0.506
same,growth inhibition by drug plus 177Lu-lilotomab satetraxetan,"10 nM, time (day): 5",0.542
same,growth inhibition by drug plus 177Lu-lilotomab satetraxetan,"10 nM, time (day): 6",0.556
same,growth inhibition by drug plus 177Lu-lilotomab satetraxetan,"100 nM, time (day): 3",0.351
same,growth inhibition by drug plus 177Lu-lilotomab satetraxetan,"100 nM, time (day): 4",0.443
same,growth inhibition by drug plus 177Lu-lilotomab satetraxetan,"100 nM, time (day): 5",0.458
same,growth inhibition by drug plus 177Lu-lilotomab satetraxetan,"100 nM, time (day): 6",0.432
